PubChem BioAssay (NCI)
“And” between values parts separate entries of the source, which are not always exact repeats. Equal values may be shown once. About 79,000 compounds went through this panel and 15% of them were active in at least one assay; those are over-represented in the sample as a whole. A number with no mark means an inactive call. No stated cut-off is given here; in the data, active means growth inhibition above about 70%; inactive means the rest.

Test: NCI Yeast Anticancer Drug Screen. Data for the sgs1 mgt1 strain (AID 161);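 further: 0% = growth of cultures given vehicle only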
Settings: S. cerevisiae sgs1 mgt1 strain, stronger effect = higher value; at 50.0 µM unless noted
Outline: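 Yeast cells carrying a defined DNA-repair defect were exposed to test compounds. Growth inhibition was measured relative to vehicle-treated controls.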

Compound	growth inhibition
C/C(=N\NS(=O)(=O)c1c(C)cc(C)cc1C)c1ccc[n+]([O-])n1	-8.4%
Nc1cc([N+](=O)[O-])ccc1C(=O)O	-11.4%
FC(F)(F)c1ccc2nc(NCc3ccccc3)c(-c3ccccc3)nc2c1	24.6%
Nc1ccc(C(=O)O)cc1N	15.4%
O=C(O)[C@H](Cc1ccccc1)N1C(=O)N[C@@H](Cc2ccccc2)C1=O	4.75%
COC(=O)CC1C(C)(C)C(=O)C2CC3=C4CC(=O)OC(c5ccoc5)C4(C)CCC3C1(C)C2=O (stereo not drawn)	-20.1%
Cn1c2c(c(=O)c3cc(O)ccc31)CC(O)C(C)(C)O2 (stereo not drawn)	-11.7%
CC(C)N1C(=O)c2cccc(Cl)c2C1=O (tested in a mixture with another compound)	37.3%
CN1C(C)(C)CC(=O)C(Br)C1(C)C (stereo not drawn)	-33.8%
C#CC(O)C1OC(C)(C)OC1C1COC(C)(C)O1 (stereo not drawn)	13.2%
CC(C)(C)c1cc(-n2nc3ccccc3[n+]2[O-])c(O)c(C(C)(C)C)c1	20.1%
COc1cccc(/C=C/C(C)=N/NC(N)=O)c1	5.5%
Brc1ccc2c(ccc3c2nnc2ncnn23)c1	16.9%
COc1ccc(OC)c2[nH]c(Sc3c([N+](=O)[O-])ncn3C)nc12	-15.4%
COc1cc(OC)c(/C=N/N=C(\N)NO)c(OC)c1	-0.7%
COC1=NS(=O)(=O)C2CCCCCCC2O1 (stereo not drawn)	1.15%
COc1ccc(/C=N/N=C(/C(=O)c2ccc(OC)cc2)c2ccc(OC)cc2)cc1	11.8%
CN(C)c1ccc(N)c(N)c1	-4.45%
Nc1ccc(OCc2ccccc2)cc1[N+](=O)[O-]	11.3%
CC(C)(C)c1ccncc1	-16.4%

Compound	growth inhibition
CC1(C)CSCC(C)(C)C(=N/N)/C1=N\N	-8.35%
CC(=O)OC(C)COc1ccccc1 (stereo not drawn)	2.05% and -4.55%
CN(C(=O)Cc1ccccc1)n1cn[n+](CC(=O)OC(C)(C)C)c1	-12.4%
C#CCOC(=O)Nc1ccccc1	-8.7% and -8.65%
CCc1cc(C)cc(O)c1	-65.2% and -1.55%
CCc1ccc(NS(=O)(=O)c2ccccc2[N+](=O)[O-])cc1	61.8%
CC(C)OC(=O)Nc1cccc(Cl)c1F	-6.2%
CC(Oc1ccccc1)C(=O)NC(=S)Nc1cccc2ccccc12 (stereo not drawn)	-3.35%
O=c1[nH]cnc2c1ncn2C1CCCO1 (stereo not drawn)	-2.9%
N#CC1CSCC1=O (stereo not drawn)	-20.4%
Cc1ccc(S(=O)(=O)CC(=O)NC(C)C)cc1	4%
Cc1c(Cl)cccc1NC(=O)C(=O)c1c(O)c2ccc(O)cc2oc1=O	-19.1%
Nc1c(Cl)ncnc1NCc1ccco1	-13.8%
CC(=O)c1cccc(NC(=O)CCCCCCCCC(=O)Nc2cccc(C(C)=O)c2)c1	-1.55%
CCOC(=O)O/C(C)=C\c1ccc(Cl)cc1	-12.4%
CC(=O)C[n+]1cccc(Br)c1	10.2%
Cc1cc2nc3c(=O)[nH]c(=O)nc-3n(C/C=N/NC(N)=S)c2cc1C	-5.05%
O=C(CCCN1CCC2(CC1)CC(=O)N(N1CCOCC1)C2=O)c1ccc(F)cc1	2.75%
O=C(/C=C/c1ccccc1)CSc1ncn[nH]1	8.7%

Test: NCI Yeast Anticancer Drug Screen. Data for the cln2 rad14 strain (AID 165);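 further: 0% = growth equal to vehicle treated cultures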
Settings: S. cerevisiae cln2 rad14 strain, stronger effect = higher value; at 50.0 µM unless noted
Outline: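 Growth inhibition, relative to vehicle-treated controls, is the read-out. The test organism is a yeast strain with defined genetic alterations, cln2 rad14.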

Compound	growth inhibition
C/C(=N\NS(=O)(=O)c1c(C)cc(C)cc1C)c1ccc[n+]([O-])n1	15.1%
Nc1cc([N+](=O)[O-])ccc1C(=O)O	-3.1%
FC(F)(F)c1ccc2nc(NCc3ccccc3)c(-c3ccccc3)nc2c1	-6.25%
Nc1ccc(C(=O)O)cc1N	15.3%
O=C(O)[C@H](Cc1ccccc1)N1C(=O)N[C@@H](Cc2ccccc2)C1=O	2.35%
COC(=O)CC1C(C)(C)C(=O)C2CC3=C4CC(=O)OC(c5ccoc5)C4(C)CCC3C1(C)C2=O (stereo not drawn)	-8.3%
Cn1c2c(c(=O)c3cc(O)ccc31)CC(O)C(C)(C)O2 (stereo not drawn)	-11%
CC(C)N1C(=O)c2cccc(Cl)c2C1=O (tested in a mixture with another compound)	37.6%
CN1C(C)(C)CC(=O)C(Br)C1(C)C (stereo not drawn)	-6.2%
C#CC(O)C1OC(C)(C)OC1C1COC(C)(C)O1 (stereo not drawn)	-4.4%
CC(C)(C)c1cc(-n2nc3ccccc3[n+]2[O-])c(O)c(C(C)(C)C)c1	18.6%
COc1cccc(/C=C/C(C)=N/NC(N)=O)c1	-7.1%
Brc1ccc2c(ccc3c2nnc2ncnn23)c1	10.7%
COc1ccc(OC)c2[nH]c(Sc3c([N+](=O)[O-])ncn3C)nc12	8.55%
COc1cc(OC)c(/C=N/N=C(\N)NO)c(OC)c1	9.65%
COC1=NS(=O)(=O)C2CCCCCCC2O1 (stereo not drawn)	-74.2%
COc1ccc(/C=N/N=C(/C(=O)c2ccc(OC)cc2)c2ccc(OC)cc2)cc1	3.2%
CN(C)c1ccc(N)c(N)c1	12.1%
Nc1ccc(OCc2ccccc2)cc1[N+](=O)[O-]	14.5%
CC(C)(C)c1ccncc1	-10.2%

Compound	growth inhibition
CC1(C)CSCC(C)(C)C(=N/N)/C1=N\N	4.35%
CC(=O)OC(C)COc1ccccc1 (stereo not drawn)	-31.2% and -6.8%
CN(C(=O)Cc1ccccc1)n1cn[n+](CC(=O)OC(C)(C)C)c1	-8.35%
C#CCOC(=O)Nc1ccccc1	-72.2% and -54.2%
CCc1cc(C)cc(O)c1	0.45% and 7.15%
CCc1ccc(NS(=O)(=O)c2ccccc2[N+](=O)[O-])cc1	25.3%
CC(C)OC(=O)Nc1cccc(Cl)c1F	-0.75%
CC(Oc1ccccc1)C(=O)NC(=S)Nc1cccc2ccccc12 (stereo not drawn)	-19.6%
O=c1[nH]cnc2c1ncn2C1CCCO1 (stereo not drawn)	-24.1%
N#CC1CSCC1=O (stereo not drawn)	-12.8%
Cc1ccc(S(=O)(=O)CC(=O)NC(C)C)cc1	17.2%
Cc1c(Cl)cccc1NC(=O)C(=O)c1c(O)c2ccc(O)cc2oc1=O	3.45%
Nc1c(Cl)ncnc1NCc1ccco1	-13.8%
CC(=O)c1cccc(NC(=O)CCCCCCCCC(=O)Nc2cccc(C(C)=O)c2)c1	-49.5%
CCOC(=O)O/C(C)=C\c1ccc(Cl)cc1	-50.4%
CC(=O)C[n+]1cccc(Br)c1	-8.15%
Cc1cc2nc3c(=O)[nH]c(=O)nc-3n(C/C=N/NC(N)=S)c2cc1C	-45.1%
O=C(CCCN1CCC2(CC1)CC(=O)N(N1CCOCC1)C2=O)c1ccc(F)cc1	4.5%
O=C(/C=C/c1ccccc1)CSc1ncn[nH]1	4.75%
